Laboratory results: the supplement of paper PMC3334620
Over roughly 33,000 sequences, “E-score (-0.5 to 0.5)” has its median near -0.021; the highest 2% begin near 0.32. For the sample, the highest values were picked, then their nearest neighbours and some sequences at random.

biological target: T1, Zap1 (UniProt P47043); assay: PBM E-score (8-mer binding enrichment) (E-score (-0.5 to 0.5)); higher = stronger / more preferred TF binding; settings: protein concentration: 200 nM; construct: GST-full length
T1 sequence: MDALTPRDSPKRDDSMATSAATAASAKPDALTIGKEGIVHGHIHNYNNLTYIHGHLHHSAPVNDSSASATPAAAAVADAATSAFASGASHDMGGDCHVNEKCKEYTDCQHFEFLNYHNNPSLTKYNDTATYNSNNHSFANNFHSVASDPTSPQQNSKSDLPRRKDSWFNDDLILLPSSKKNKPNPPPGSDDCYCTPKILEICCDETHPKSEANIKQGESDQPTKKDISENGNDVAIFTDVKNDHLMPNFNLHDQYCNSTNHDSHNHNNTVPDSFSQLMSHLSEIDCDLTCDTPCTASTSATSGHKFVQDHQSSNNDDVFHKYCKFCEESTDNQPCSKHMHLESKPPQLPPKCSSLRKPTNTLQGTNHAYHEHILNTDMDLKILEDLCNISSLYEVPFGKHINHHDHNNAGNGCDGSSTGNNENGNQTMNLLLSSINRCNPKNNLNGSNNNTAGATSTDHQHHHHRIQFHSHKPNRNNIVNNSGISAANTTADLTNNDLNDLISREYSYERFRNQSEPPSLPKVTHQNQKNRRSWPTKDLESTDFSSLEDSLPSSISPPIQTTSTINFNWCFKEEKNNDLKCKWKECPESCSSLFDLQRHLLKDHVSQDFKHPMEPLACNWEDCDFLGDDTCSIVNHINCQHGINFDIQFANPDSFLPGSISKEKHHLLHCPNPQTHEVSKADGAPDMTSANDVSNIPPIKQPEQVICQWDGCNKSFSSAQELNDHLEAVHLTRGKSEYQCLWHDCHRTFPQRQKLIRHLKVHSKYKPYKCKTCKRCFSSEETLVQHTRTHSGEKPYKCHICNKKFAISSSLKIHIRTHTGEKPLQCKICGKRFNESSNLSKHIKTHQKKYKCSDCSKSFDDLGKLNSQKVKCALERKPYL
In short: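 Masliner-normalised scans of fluorescent anti-GST signal were the basis for scoring. That signal came from GST-tagged yeast transcription factors applied at about 100-200 nM to double-stranded universal all-10-mer Agilent arrays on fresh or once-stripped slides. Each ungapped eight-base word, pooled with its reverse complement, received an E-score from the Universal PBM Analysis Suite.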

**Q.** Which “PBM E-score” value does the source give for GCAAGGTA here?
**A.** The value was 0.265.

**Q.** ACCTTGAT was tested. Which “PBM E-score” value did it give?
**A.** The value was 0.325.

**Q.** For GTTATATA, which “PBM E-score” value is on record?
**A.** The value was 0.359.

**Q.** AAGGTTTA was tested. Which “PBM E-score” value did it give?
**A.** Its value is 0.226.

**Q.** Which “PBM E-score” value does the source give for AATAGGGA here?
**A.** The value was -0.0102.

**Q.** With CCGCGCGA as the sequence, how does the “PBM E-score” value read?
**A.** Its value is 0.124.

**Q.** AACGGTTG was tested. Which “PBM E-score” value did it give?
**A.** Its value is 0.123.

**Q.** With CGCTTAGC as the sequence, how does the “PBM E-score” value read?
**A.** The value was -0.239.

**Q.** GACCCCTC was tested. Which “PBM E-score” value did it give?
**A.** The value was 0.138.

**Q.** AGGCTGGA was tested. Which “PBM E-score” value did it give?
**A.** The value was -0.23.

**Q.** How did the “PBM E-score” value turn out when AAACCATA was run?
**A.** The value was 0.202.

**Q.** With ATAAAGAT as the sequence, how does the “PBM E-score” value read?
**A.** The value was 0.00332.

**Q.** For AACCAGAT, which “PBM E-score” value is on record?
**A.** The value was 0.142.

**Q.** How did the “PBM E-score” value turn out when CAATTGAC was run?
**A.** The value was -0.0961.

**Q.** Which “PBM E-score” value does the source give for TAGGACGA here?
**A.** The value was -0.113.

**Q.** CGCTATCA was tested. Which “PBM E-score” value did it give?
**A.** The value was -0.078.

**Q.** Which “PBM E-score” value does the source give for CGAGGGTC here?
**A.** Its value is 0.245.

**Q.** Which “PBM E-score” value does the source give for CCCCACCA here?
**A.** Its value is 0.119.

**Q.** Which “PBM E-score” value does the source give for AGCTAAAC here?
**A.** Its value is -0.144.

**Q.** Which “PBM E-score” value does the source give for AAAGTGTG here?
**A.** Its value is 0.071.

**Q.** How did the “PBM E-score” value turn out when AAAAGGGC was run?
**A.** Its value is 0.149.

**Q.** AGGGTAGG was tested. Which “PBM E-score” value did it give?
**A.** The value was 0.32.

**Q.** For ATGAGAGA, which “PBM E-score” value is on record?
**A.** The value was -0.0163.

**Q.** With AGGGTTCG as the sequence, how does the “PBM E-score” value read?
**A.** The value was 0.0919.

**Q.** TGGGTCAA was tested. Which “PBM E-score” value did it give?
**A.** Its value is 0.0925.

**Q.** Which “PBM E-score” value does the source give for AGGTTGCG here?
**A.** Its value is 0.333.

**Q.** AGTAACCC was tested. Which “PBM E-score” value did it give?
**A.** The value was 0.443.

**Q.** Which “PBM E-score” value does the source give for AGCGTAAC here?
**A.** The value was 0.199.

**Q.** How did the “PBM E-score” value turn out when ATGAGGTG was run?
**A.** Its value is 0.0386.

**Q.** CAGTACAG was tested. Which “PBM E-score” value did it give?
**A.** The value was 0.091.

**Q.** AAGGTTTC was tested. Which “PBM E-score” value did it give?
**A.** Its value is 0.206.

**Q.** For CCCCTACG, which “PBM E-score” value is on record?
**A.** Its value is -0.117.

**Q.** How did the “PBM E-score” value turn out when TCACCAGA was run?
**A.** Its value is 0.015.

**Q.** For GGGTTACC, which “PBM E-score” value is on record?
**A.** The value was 0.463.

**Q.** How did the “PBM E-score” value turn out when CCCCGCGC was run?
**A.** Its value is -0.138.

**Q.** ATATGACG was tested. Which “PBM E-score” value did it give?
**A.** The value was -0.122.

**Q.** How did the “PBM E-score” value turn out when ATCCTAAT was run?
**A.** The value was 0.0542.

**Q.** GAGAGCAA was tested. Which “PBM E-score” value did it give?
**A.** Its value is -0.227.

**Q.** For ATTAATAA, which “PBM E-score” value is on record?
**A.** The value was 0.21.

**Q.** How did the “PBM E-score” value turn out when CAGAGATC was run?
**A.** The value was -0.134.

**Q.** Which “PBM E-score” value does the source give for CCAAAAAC here?
**A.** The value was 0.256.

**Q.** How did the “PBM E-score” value turn out when GCCAGACA was run?
**A.** The value was 0.0344.

**Q.** GCTGAGAA was tested. Which “PBM E-score” value did it give?
**A.** Its value is -0.156.

**Q.** For AGGGTGGA, which “PBM E-score” value is on record?
**A.** Its value is 0.163.

**Q.** Which “PBM E-score” value does the source give for GTTATTTA here?
**A.** Its value is 0.325.

**Q.** How did the “PBM E-score” value turn out when CGCGGTGA was run?
**A.** Its value is 0.144.

**Q.** CCGGGTTA was tested. Which “PBM E-score” value did it give?
**A.** Its value is 0.388.

**Q.** CGTAACCA was tested. Which “PBM E-score” value did it give?
**A.** The value was 0.441.

**Q.** How did the “PBM E-score” value turn out when AGGGACTA was run?
**A.** The value was -0.104.

**Q.** With GAGTACAC as the sequence, how does the “PBM E-score” value read?
**A.** The value was -0.0741.

**Q.** Which “PBM E-score” value does the source give for CGTTAGCC here?
**A.** Its value is -0.0813.

**Q.** Which “PBM E-score” value does the source give for GAAGCAAC here?
**A.** Its value is 0.106.

**Q.** For CCACTTTC, which “PBM E-score” value is on record?
**A.** Its value is -0.101.

**Q.** ACAAGGGT was tested. Which “PBM E-score” value did it give?
**A.** Its value is 0.387.

**Q.** ACTGCGCA was tested. Which “PBM E-score” value did it give?
**A.** Its value is -0.0699.

**Q.** With ACCCTGAT as the sequence, how does the “PBM E-score” value read?
**A.** Its value is 0.344.

**Q.** Which “PBM E-score” value does the source give for TCGGGTCA here?
**A.** The value was 0.233.

**Q.** For GTCCTTAA, which “PBM E-score” value is on record?
**A.** Its value is 0.268.

**Q.** Which “PBM E-score” value does the source give for CGGTTGCA here?
**A.** The value was -0.0132.

**Q.** For AGGTTAGA, which “PBM E-score” value is on record?
**A.** Its value is 0.185.

**Q.** For AGGGTGAA, which “PBM E-score” value is on record?
**A.** The value was 0.0968.

**Q.** With GGTTGTAA as the sequence, how does the “PBM E-score” value read?
**A.** The value was 0.278.

**Q.** With ACCCCTTC as the sequence, how does the “PBM E-score” value read?
**A.** The value was 0.234.

**Q.** AACCTTGA was tested. Which “PBM E-score” value did it give?
**A.** The value was 0.429.

**Q.** How did the “PBM E-score” value turn out when GGCCAGCC was run?
**A.** Its value is -0.142.

**Q.** For AAGGTTCT, which “PBM E-score” value is on record?
**A.** Its value is 0.327.

**Q.** AGGGGTCG was tested. Which “PBM E-score” value did it give?
**A.** The value was 0.0682.

**Q.** CAATACCC was tested. Which “PBM E-score” value did it give?
**A.** Its value is 0.214.

**Q.** How did the “PBM E-score” value turn out when CTAGGTTA was run?
**A.** Its value is 0.42.

**Q.** Which “PBM E-score” value does the source give for ACCTTGCG here?
**A.** Its value is 0.284.

**Q.** How did the “PBM E-score” value turn out when AAGTTATC was run?
**A.** Its value is 0.0532.

**Q.** For AGTTATAG, which “PBM E-score” value is on record?
**A.** The value was 0.148.

**Q.** How did the “PBM E-score” value turn out when CGCTCTCC was run?
**A.** The value was -0.119.

**Q.** With TGGTTACA as the sequence, how does the “PBM E-score” value read?
**A.** The value was 0.395.

**Q.** With AAAAGGGT as the sequence, how does the “PBM E-score” value read?
**A.** Its value is 0.386.

**Q.** Which “PBM E-score” value does the source give for TATTAGAA here?
**A.** Its value is 0.159.

**Q.** For ATAGTTGG, which “PBM E-score” value is on record?
**A.** The value was -0.0799.

**Q.** How did the “PBM E-score” value turn out when GACTAGAC was run?
**A.** The value was -0.101.

**Q.** CCGTACCC was tested. Which “PBM E-score” value did it give?
**A.** Its value is 0.275.

**Q.** With CCATGACC as the sequence, how does the “PBM E-score” value read?
**A.** Its value is 0.416.

**Q.** CTAACCAA was tested. Which “PBM E-score” value did it give?
**A.** The value was 0.262.

**Q.** How did the “PBM E-score” value turn out when GCAACTGC was run?
**A.** Its value is -0.207.

**Q.** AACCTCTC was tested. Which “PBM E-score” value did it give?
**A.** Its value is 0.349.

**Q.** GCGCATGA was tested. Which “PBM E-score” value did it give?
**A.** Its value is -0.185.

**Q.** CTAGTAGC was tested. Which “PBM E-score” value did it give?
**A.** Its value is -0.168.

**Q.** For AAACCAGA, which “PBM E-score” value is on record?
**A.** The value was 0.165.

**Q.** How did the “PBM E-score” value turn out when GAGTACCC was run?
**A.** The value was 0.342.

**Q.** CGTAGACC was tested. Which “PBM E-score” value did it give?
**A.** The value was -0.109.

**Q.** With CGAGCTAA as the sequence, how does the “PBM E-score” value read?
**A.** Its value is -0.031.

**Q.** How did the “PBM E-score” value turn out when TCACAGAA was run?
**A.** The value was -0.00307.

**Q.** ACCCTGAA was tested. Which “PBM E-score” value did it give?
**A.** Its value is 0.399.

**Q.** For ATCAGGGC, which “PBM E-score” value is on record?
**A.** The value was -0.249.

**Q.** How did the “PBM E-score” value turn out when CCTTAAGC was run?
**A.** Its value is 0.0365.

**Q.** How did the “PBM E-score” value turn out when CAAGGACA was run?
**A.** The value was -0.0888.
